This note sets out measurements from PubChem BioAssay (NCATS).

A short description of assay [1]: qHTS for activators of dead-cell proteases activity screened against the NCATS CANVASS Library (AID 1347392). In outline:
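HepG2 cells (2000/well) attached 18 h at 37C, then exposed 5 h to compounds (11-point qHTS). Dead-cell protease activity read as luminescence from cell-impermeant AAF-aminoluciferin substrate after 15 min at room temperature.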

Assay [2] can be described thus: Vero-766 cells viability qHTS against the NCATS CANVASS Library: Counterscreen for Zika virus inhibition assay (AID 1347394). The source says:
Natural products and their derivatives continue to be wellsprings of nascent therapeutic potential. However, many laboratories have limited resources for biological evaluation, leaving their previously isolated or synthesized compounds largely or completely untested. To address this issue, the Canvass library of natural products was assembled (https://tripod.nih.gov/canvass), in collaboration with academic and industry researchers, for quantitative high-throughput screening (qHTS) across a diverse set of cell-based and biochemical assays. The pure (>85% purity by liquid chromatography/mass spectrometry [LC/MS]) Canvass library of 346 natural products were submitted by 45 academic laboratories and companies around the world. […] The library was formatted into 1536-well plates and evaluated in 50 qHTS (in an 11-pnt concentration series) bioassays with broad scope of disease-relevant mechanisms. The resulting data set from 50 different assays was then systematically analyzed to identify overall trends and specific natural products with interesting biological activities. […] A decrease in the luminescence signal is caused by cytotoxic compounds. […]
Zika-counterscreen assay protocol: 1. […] Luminescence signal was obtained via the ViewLux plate reader (Perkin Elmer) using the clear emission filter and 1x binning, 2 seconds exposure settings.

A short description of assay [3]: qHTS for inhibitors of Wild type Zika virus screened against the NCATS CANVASS Library (AID 1347396). In outline: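 Vero 766 (African green monkey) cells, 1000 per well, attached overnight, then compounds were added in an 11-point series before wild-type Zika virus infection. After 72 h at 37C, cell viability was read as CellTiter Glo luminescence.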
For orientation: qHTS replaces the single test concentration by a dilution series.

Assay [4] can be described thus: qHTS to identify inhibitors of the type 1 interferon - major histocompatibility complex class I in skeletal muscle: primary screen against the NCATS Pharmaceutical Collection (AID 1347407). The source says: Assay Submitter (PI): Travis B. Kinder Ph.D. & James Inglese Ph.D.
Assay Development and Screening Technology Laboratory (ADST)
National Center for Advancing Translational Sciences (NCATS), Rockville, MD
National Institute of Health (NIH), Bethesda, Maryland
Idiopathic inflammatory myopathies, collectively referred to as myositis, are a group of rare autoimmune diseases characterized by skeletal muscle inflammation, weakness, and usually accompanied by systemic pathologies of the skin, lungs, or vasculature. Current immunosuppressive therapies and glucocorticoids are often not curative and are accompanied by harsh side effects, especially in children with juvenile myositis. We initiated a drug repurposing and development program to identify more targeted, less toxic therapeutics to treat myositis. Although its cause is not known, muscle from a subset of patients have an abundance of the inflammatory type 1 interferon (IFN) and a down-stream product major histocompatibility complex class I (MHC class I), which are both thought to contribute to damage and weakness. We conducted quantitative high throughput screening on 6,576 compounds (4,679 unique) through a series of cell-based assays to identify those that inhibit the IFN-stimulated expression of MHC class I in muscle precursor cells (myoblasts). The compound identification and evaluation strategy utilized a primary screen with reporter-tagged MHC class I in genome-engineered myoblasts, ATP content counter screen for viability, HLA-ABC immunofluorescence secondary screen, and HLA-B RT-qPCR tertiary screen.
The primary screen utilized CRISPR/Cas9 genome-engineering of immortalized human myoblasts, C25cl48, where a pro-luminescent reporter HiBit was fused to the C-terminus of endogenous MHC class I allele HLA-B*08:01 (HLA-B HiBit myoblasts). HiBit is an 11 amino acid fragment of NanoLuc luminescent reporter (Promega Corporation), and when complexed to the larger LgBit fragment, the reconstituted enzyme produces light in the presence of furimazine substrate (Schwinn et al., 2018). Briefly, HLA-B HiBit myoblasts were plated into 1536-well plates, treated with 4.0 ng/ml human IFN-beta and 2,816 compounds from the NCATS Pharmaceutical Collection (NPC) that contains all drugs approved in the US, EU, and Japan (Huang et al., 2011) in an 8-point, 1:5 titration with a high final concentration of 46 uM. After 24 hrs of treatment, cells were assayed by Nano-Glo HiBiT Lytic Detection System (Promega) and luminescence measured by a ViewLux 1430 Ultra HTS (Perkin Elmer).
Huang R, Southall N, Wang Y, Yasgar A, Shinn P, Jadhav A, Nguyen D-T, Austin CP. 2011. The NCGC pharmaceutical collection: a comprehensive resource of clinically approved drugs enabling repurposing and chemical genomics. Sci Transl Med 3:80ps16. doi:10.1126/scitranslmed.3001862
Schwinn MK, Machleidt T, Zimmerman K, Eggers CT, Dixon AS, Hurst R, Hall MP, Encell LP, Binkowski BF, Wood K V. 2018. CRISPR-Mediated Tagging of Endogenous Proteins with a Luminescent Peptide. ACS Chem Biol 13:467-474. doi:10.1021/acschembio.7b00549
PROTOCOL TABLE (as described by Inglese et al., 2007)
SEQUENCE No. (e.g., 1, 2, 3, etc.); […] (e.g., Cells, Incubation, Reagent, etc.); VALUE; DESCRIPTION
1a; Cells; 5 uL; Use a Multidrop Combi (Thermo Scientific) to seed 350 cells/well into nine Greiner 1536 well white/solid bottom, high base, TC plates in 5 ul/well of iHSKM growth medium (GM) without dexamethasone into columns 1+2. Add metal lids with gas-exchange holes
1b; Cells; 5 uL; Use a Multidrop Combi (Thermo Scientific) to seed 350 cells/well into nine Greiner 1536 well white/solid bottom, high base, TC plates in 5 ul/well of iHSKM GM without dexamethasone + 4 ng/ml IFN-b into columns 3 - 48. Add metal lids with gas-exchange holes
2; Incubate; 1 hr; Incubate at 37 C, 5% CO2, 95% RH
[…]

The target of assay [5] is Protein phosphatase 1D (Homo sapiens) (UniProt O15297). In words: RapidFire Mass Spectrometry qHTS Assay for Modulators of WT P53-Induced Phosphatase 1 (WIP1) (AID 1347424). In outline: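 WIP1 (10 nM final) was preincubated 1 h at room temperature with compounds in Tris-HCl pH 7.5, 30 mM MgCl2, TCEP, EGTA, BSA; 2 uM VEPPL-pS-QETFS phosphopeptide was added for 5 min, quenched with formic acid, and dephosphorylated product quantified by RapidFire MS.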
Chain of Protein phosphatase 1D (Homo sapiens) (O15297 whole entry, looked up): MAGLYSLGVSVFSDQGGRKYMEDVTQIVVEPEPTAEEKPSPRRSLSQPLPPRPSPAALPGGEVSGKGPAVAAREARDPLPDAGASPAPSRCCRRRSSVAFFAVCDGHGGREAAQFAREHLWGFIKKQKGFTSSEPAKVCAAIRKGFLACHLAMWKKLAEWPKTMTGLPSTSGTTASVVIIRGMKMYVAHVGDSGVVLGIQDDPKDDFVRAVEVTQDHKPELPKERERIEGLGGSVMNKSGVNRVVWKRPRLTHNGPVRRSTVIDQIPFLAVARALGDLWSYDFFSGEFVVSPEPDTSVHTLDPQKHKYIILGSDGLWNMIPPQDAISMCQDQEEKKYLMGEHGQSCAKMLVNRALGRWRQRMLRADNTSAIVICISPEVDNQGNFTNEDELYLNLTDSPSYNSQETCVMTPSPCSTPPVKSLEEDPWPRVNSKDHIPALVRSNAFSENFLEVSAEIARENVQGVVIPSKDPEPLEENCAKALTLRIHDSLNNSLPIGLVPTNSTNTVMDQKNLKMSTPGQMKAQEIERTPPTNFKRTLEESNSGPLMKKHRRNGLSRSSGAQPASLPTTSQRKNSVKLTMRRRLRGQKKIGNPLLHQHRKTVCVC

Assay [6] can be described thus: qHTS to identify inhibitors of the type 1 interferon - major histocompatibility complex class I in skeletal muscle: primary screen against the NCATS Mechanism Interrogation Plate v5.0 (MIPE) Libary (AID 1347411). In outline: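 Immortalized human C25cl48 myoblasts with HiBit knocked into endogenous HLA-B*08:01 were stimulated with 4.0 ng/ml IFN-beta and exposed to compounds (11-point 1:3 titration, top 46 uM final) for 24 hrs at 37 C; HiBiT lytic luminescence measured.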

Records with an inconclusive call do not appear. Unmarked numbers belong to inactive results. Active and inactive are the calls of the source. Calls follow the shape of the dose curve; as a rule, active = well fitted curve in the direction sought with a large enough effect; inconclusive = small, poorly fitted or top-dose-only effect, or another doubt; inactive = no such curve, though single readings can be large; an effect the other way counts as inactive or inconclusive.

For the molecule `O=c1c(O)c(-c2ccc(O)c(O)c2)oc2cc(O)ccc12`, the molecule was classed as inactive in assay [1] and in assay [3]. Besides, in assay [2], the Potency result is “inactive”.

As for `N[C@H]1CN(c2c(F)cc3c(=O)c(C(=O)O)cn(C4C[C@@H]4F)c3c2Cl)CC12CC2` (stereo partly drawn), the outcome in assay [4] was inactive. In addition, in assay [5], the Potency entry is “inactive”.

On to `Cc1cn([C@@H]2O[C@H](CO)[C@@H](O)[C@H]2F)c(=O)[nH]c1=O`, for which, in assay [4], the molecule was called inactive. Besides, in assay [5], the Potency result is “inactive”.

Consider `CN(C)CCN1C(=O)c2cccc3cc(N)cc(c23)C1=O`, for which the Potency in assay [6] is 10.4 µM (active).

As to `O=C(CN1C(=O)C2(CCCC2)NC[C@H]1c1cc(F)cc(F)c1)Nc1ccc2c(c1)C[C@@]1(C2)C(=O)Nc2ncccc21`, in assay [6], the Potency entry is “inactive”.

`COc1ccc(S(=O)(=O)Nc2cccnc2Nc2ccc(O)cc2)cc1`: the Potency entry in assay [6] is “inactive”.

As to `Cc1ccc(O)c(C(CCN(C(C)C)C(C)C)c2ccccc2)c1` (stereo not drawn), the Potency entry in assay [6] is “inactive”.

As to `C[N+](C)([O-])CCNc1ccc(NCC[N+](C)(C)[O-])c2c1C(=O)c1c(O)ccc(O)c1C2=O`, the Potency result in assay [6] is “inactive”.

For the molecule `Cc1ncc(-c2ccnc(Nc3ccc(S(C)(=O)=O)cc3)n2)n1C(C)C`, the Potency in assay [6] was 1.17 µM (active).

As to `Nc1ccn(C[C@@H](CO)OCP(=O)(O)O)c(=O)n1`, the activity change, negative = inhibition in assay [6] was -9.6% [at 8.44 µM].

`CCN(C(=O)c1c(O)c2c(Cl)cccc2n(C)c1=O)c1ccccc1`: the Potency result in assay [6] is “inactive”.

Take `CCCc1nc(C(C)(C)O)c(C(=O)O)n1Cc1ccc(-c2ccccc2-c2nn[nH]n2)cc1`: the Potency entry in assay [6] is “inactive”.

Regarding `C=C(C)[C@@H]1CC[C@]2(C)CC[C@]3(C)[C@H](CC[C@@H]4[C@@]5(C)CC[C@H](O)C(C)(C)[C@H]5CC[C@]43C)[C@@H]12`, in assay [6], the Potency result is “inactive”.

Consider `O=C1NC(O)CCN1[C@@H]1O[C@H](CO)[C@H](O)[C@H]1O` (stereo partly drawn), for which the Potency result in assay [6] is “inactive”.
